Source: the supplement of paper PMC3342239
Structures can show the parent of a compound that is named as a salt.

Tested on: Saccharomyces cerevisiae
Assay: fraction of cells in G1 phase (DNA content, flow cytometry); higher = more cells with unreplicated DNA (G1 delay)
Settings: temperature: 30 C; YPD; BY4741 PDR5+ SNQ2+; drug added to: actively dividing cells; 4.33 h
Experimental: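 S. cerevisiae cultures in YPD at 30°C were treated with each drug of the Enzo FDA-approved library at 20 µg/ml (final µM given per drug). Cells were fixed after 6–7 h (S1) or 6 h (S2), or after 4.33 h for BY4741 (S3), then stained with SYTOX Green. %G1 is the Dean-Jett-Fox G1 peak area divided by the G1+G2/M peak areas, written as a fraction and averaged over at least two independent experiments. DMSO reference: mean ~0.49; >0.60 is called High G1 and <0.3876 Low G1. Scale: lower means mitotic delay.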

SMILES	fraction of cells in G1 phase
O=C(CCCN1CCC(O)(c2ccc(Cl)cc2)CC1)c1ccc(F)cc1 [Haloperidol HCl] (53.2093 µM)	0.462
OC(Cn1cncn1)(Cn1cncn1)c1ccc(F)cc1F [Fluconazole] (65.3004 µM)	0.441
CC1=C(/C=C/C(C)=C/C=C/C(C)=C/C(=O)Nc2ccc(O)cc2)C(C)(C)CCC1 [Fenretinide] (51.0779 µM)	0.462

Same assay, conditions: temperature: 30 C; YPD; JTY2953 pdr5 snq2 (sensitized); drug added to: actively dividing cells; 6 h

SMILES	fraction of cells in G1 phase
COc1ccc(CN2CCN(C(c3ccc(F)cc3)c3ccc(F)cc3)CC2)c(OC)c1OC [Lomerizine HCl] (42.685 µM)	0.558
Clc1ccc(C(Cn2ccnc2)OCc2ccsc2Cl)c(Cl)c1 (stereo unspecified) [Tioconazole] (51.5839 µM)	0.427
COC1=C(OC)C(=O)C(CCCCCCCCCCO)=C(C)C1=O [Idebenone] (59.0933 µM)	0.472
O=C(CCCN1CCC(O)(c2ccc(Cl)cc2)CC1)c1ccc(F)cc1 [Haloperidol HCl] (53.2093 µM)	0.762
OC(Cn1cncn1)(Cn1cncn1)c1ccc(F)cc1F [Fluconazole] (65.3004 µM)	0.711
CC1=C(/C=C/C(C)=C/C=C/C(C)=C/C(=O)Nc2ccc(O)cc2)C(C)(C)CCC1 [Fenretinide] (51.0779 µM)	0.681
CCCCc1oc2ccccc2c1C(=O)c1cc(I)c(OCCN(CC)CC)c(I)c1 [Amiodarone] (30.9922 µM)	0.388
Clc1ccc(Nc2nnc(Cc3ccncc3)c3ccccc23)cc1 [Vatalanib] (57.6664 µM)	0.691
CCOC(=O)C1=C(C)NC(C)=C(C(=O)OC)C1c1cccc(Cl)c1Cl (stereo unspecified) [Felodipine] (52.0478 µM)	0.609

Same assay, conditions: temperature: 30 C; YPD; JTY2953 pdr5 snq2 (sensitized); drug added to: cultures diluted from stationary phase; 6-7 h

SMILES	fraction of cells in G1 phase
CS(=O)(=O)c1ccc(C2=C(c3ccccc3)C(=O)OC2)cc1 [Rofecoxib] (63.6208 µM)	0.536
O=C(O)/C=C/c1ccc(Cn2ccnc2)cc1 [Ozagrel] (87.6221 µM)	0.471
COc1ccc(CN2CCN(C(c3ccc(F)cc3)c3ccc(F)cc3)CC2)c(OC)c1OC [Lomerizine HCl] (42.685 µM)	0.638
CC1=C(/C=C/C(C)=C/C=C/C(C)=C/C(=O)O)C(C)(C)CCC1 [Retinoic acid] (66.5679 µM)	0.524
CCCC(CCC)C(=O)O [Valproic acid] (138.681 µM)	0.541
NC1CCN(c2nc3c(cc2F)c(=O)c(C(=O)O)cn3-c2ccc(F)cc2F)C1 (stereo unspecified) [Tosufloxacin] (49.4619 µM)	0.428
Clc1ccc(C(Cn2ccnc2)OCc2ccsc2Cl)c(Cl)c1 (stereo unspecified) [Tioconazole] (51.5839 µM)	0.863
COC1=C(OC)C(=O)C(CCCCCCCCCCO)=C(C)C1=O [Idebenone] (59.0933 µM)	0.693
CC1=Nc2ccc(Cl)cc2S(=O)(=O)N1 [Diazoxide] (86.7024 µM)	0.516
O=C(CCCN1CCC(O)(c2ccc(Cl)cc2)CC1)c1ccc(F)cc1 [Haloperidol HCl] (53.2093 µM)	0.617
OC(Cn1cncn1)(Cn1cncn1)c1ccc(F)cc1F [Fluconazole] (65.3004 µM)	0.611
COC(=O)N/N=C/c1c[n+]([O-])c2ccccc2[n+]1[O-] [Carbadox] (76.2699 µM)	0.414
Cn1c(NCCN(CCO)CCCc2ccc([N+](=O)[O-])cc2)cc(=O)n(C)c1=O [Nifekalant HCl] (49.327 µM)	0.479
CCCCN1CCCCC1C(=O)Nc1c(C)cccc1C (stereo unspecified) [Bupivacaine HCl] (69.3393 µM)	0.447
CC(C)NCC(O)c1ccc(O)c(O)c1 (racemic) [Isoproterenol HCl (rac)] (94.6687 µM)	0.447
CC1=C(/C=C/C(C)=C/C=C/C(C)=C/C(=O)Nc2ccc(O)cc2)C(C)(C)CCC1 [Fenretinide] (51.0779 µM)	0.604
CCCCc1oc2ccccc2c1C(=O)c1cc(I)c(OCCN(CC)CC)c(I)c1 [Amiodarone] (30.9922 µM)	0.868
CC1(C)C[C@@H]1C(=O)N/C(=C\CCCCSC[C@H](N)C(=O)O)C(=O)O [Cilastatin] (55.7942 µM)	0.484
CN(C)CCCOc1nn(Cc2ccccc2)c2ccccc12 [Benzydamine] (64.6382 µM)	0.48
CN1CCN(C2=Nc3ccccc3Sc3ccc(Cl)cc32)CC1 [Clothiapine] (58.1596 µM)	0.431
OCCN(CCO)c1nc(N2CCCCC2)c2nc(N(CCO)CCO)nc(N3CCCCC3)c2n1 [Dipyridamole] (39.6324 µM)	0.535
Cc1cc2c(s1)Nc1ccccc1N=C2N1CCN(C)CC1 [Olanzapine] (64.0123 µM)	0.527
C[C@@](Cc1ccc(O)c(O)c1)(NN)C(=O)O [Carbidopa] (88.404 µM)	0.482
CCN(CC)CC(=O)Nc1c(C)cccc1C [Lidocaine] (73.8552 µM)	0.499
Clc1ccc(Nc2nnc(Cc3ccncc3)c3ccccc23)cc1 [Vatalanib] (57.6664 µM)	0.699
CCOC(=O)/C=C(C)/C=C/C=C(C)/C=C/c1c(C)cc(OC)c(C)c1C [Etretinate] (56.4185 µM)	0.557
COc1ccccc1Oc1c(NS(=O)(=O)c2ccc(C(C)(C)C)cc2)nc(-c2ncccn2)nc1OCCO [Bosentan] (36.2564 µM)	0.497
COc1ccc2[nH]c([S@@+]([O-])Cc3ncc(C)c(OC)c3C)nc2c1 [Esomeprazole potassium] (57.9 µM)	0.522
CCOC(=O)C1=C(C)NC(C)=C(C(=O)OC)C1c1cccc(Cl)c1Cl (stereo unspecified) [Felodipine] (52.0478 µM)	0.683
